According to the supplement of paper PMC10849652:
About 7,900 targets were measured; listed, in parts, are those with a hit and a random draw of the rest. About 0.6% of all pairs of compound and target were hits.

These targets were tested with O=C(CCCCCCC(=O)Nc1ccccc1)NO [vorinostat] (assay: log2 fold change, soluble protein after heating vs DMSO (PISA); higher = thermal stabilisation; K562 cells, 10 uM, 30 min; active = over 0.2 and 3.5 SD of the protein, either way, in both replicates (recomputed)).
In short: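 Soluble protein was quantified by TMTpro 16plex LC-MS/MS after channel sums were equalised. It was obtained as the supernatant after 21,000xg for 90 min from pooled aliquots of K562 cells (2×10^6 cells/mL, 10 μM compound, 30 min) heated for 3 min across 48°C-58°C and extracted in PBS with 0.5% NP-40 at 4°C. Thermal stability values are relative to control samples and come from duplicates. They are given as log2 fold changes.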

Sequence of UniProt P56556 (P56556 whole entry, looked up): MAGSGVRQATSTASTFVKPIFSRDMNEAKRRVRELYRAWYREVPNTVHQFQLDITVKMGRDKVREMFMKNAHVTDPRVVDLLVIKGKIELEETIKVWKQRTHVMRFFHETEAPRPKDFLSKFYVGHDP
Sequence of MTHFD1, A0A384N5Y3 (A0A384N5Y3 whole entry, looked up): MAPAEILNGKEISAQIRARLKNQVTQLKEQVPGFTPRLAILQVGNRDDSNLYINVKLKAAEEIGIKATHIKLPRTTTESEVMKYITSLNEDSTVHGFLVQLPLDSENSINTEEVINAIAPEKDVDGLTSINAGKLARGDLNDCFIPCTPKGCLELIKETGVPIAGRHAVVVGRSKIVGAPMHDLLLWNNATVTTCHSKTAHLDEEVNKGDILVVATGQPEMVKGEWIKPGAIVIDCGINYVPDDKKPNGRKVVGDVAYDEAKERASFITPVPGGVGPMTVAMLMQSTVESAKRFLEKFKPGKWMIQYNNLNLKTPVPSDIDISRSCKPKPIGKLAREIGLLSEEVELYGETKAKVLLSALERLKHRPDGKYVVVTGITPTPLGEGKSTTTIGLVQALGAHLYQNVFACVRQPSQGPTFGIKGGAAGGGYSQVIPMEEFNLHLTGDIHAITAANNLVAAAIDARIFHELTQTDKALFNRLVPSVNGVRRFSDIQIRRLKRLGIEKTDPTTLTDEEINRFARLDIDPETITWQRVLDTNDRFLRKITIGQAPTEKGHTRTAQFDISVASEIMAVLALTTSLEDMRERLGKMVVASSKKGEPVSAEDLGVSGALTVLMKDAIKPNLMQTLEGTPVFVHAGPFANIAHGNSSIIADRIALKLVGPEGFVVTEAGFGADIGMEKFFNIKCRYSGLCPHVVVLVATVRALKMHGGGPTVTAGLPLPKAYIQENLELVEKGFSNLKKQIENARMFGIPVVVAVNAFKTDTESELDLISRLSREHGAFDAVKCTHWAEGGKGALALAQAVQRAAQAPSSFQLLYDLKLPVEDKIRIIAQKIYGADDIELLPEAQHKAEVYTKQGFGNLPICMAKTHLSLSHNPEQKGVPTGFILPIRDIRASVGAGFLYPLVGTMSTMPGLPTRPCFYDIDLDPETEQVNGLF
Sequence of UniProt Q9Y314 (Q9Y314 whole entry, looked up): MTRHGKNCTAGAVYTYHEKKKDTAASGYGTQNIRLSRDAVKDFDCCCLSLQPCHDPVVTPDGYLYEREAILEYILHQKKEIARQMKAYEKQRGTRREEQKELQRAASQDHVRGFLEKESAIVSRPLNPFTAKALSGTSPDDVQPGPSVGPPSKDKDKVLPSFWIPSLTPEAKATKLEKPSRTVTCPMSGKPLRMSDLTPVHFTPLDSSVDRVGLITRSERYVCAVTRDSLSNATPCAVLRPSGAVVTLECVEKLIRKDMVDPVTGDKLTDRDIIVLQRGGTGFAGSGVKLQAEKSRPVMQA
Sequence of UniProt P15531 (P15531 whole entry, looked up): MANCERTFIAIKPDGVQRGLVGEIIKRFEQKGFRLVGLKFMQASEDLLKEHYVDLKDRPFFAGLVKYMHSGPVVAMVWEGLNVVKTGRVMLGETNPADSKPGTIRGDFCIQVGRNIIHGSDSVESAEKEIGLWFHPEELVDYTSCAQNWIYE
Sequence of UniProt Q13469 (Q13469 whole entry, looked up): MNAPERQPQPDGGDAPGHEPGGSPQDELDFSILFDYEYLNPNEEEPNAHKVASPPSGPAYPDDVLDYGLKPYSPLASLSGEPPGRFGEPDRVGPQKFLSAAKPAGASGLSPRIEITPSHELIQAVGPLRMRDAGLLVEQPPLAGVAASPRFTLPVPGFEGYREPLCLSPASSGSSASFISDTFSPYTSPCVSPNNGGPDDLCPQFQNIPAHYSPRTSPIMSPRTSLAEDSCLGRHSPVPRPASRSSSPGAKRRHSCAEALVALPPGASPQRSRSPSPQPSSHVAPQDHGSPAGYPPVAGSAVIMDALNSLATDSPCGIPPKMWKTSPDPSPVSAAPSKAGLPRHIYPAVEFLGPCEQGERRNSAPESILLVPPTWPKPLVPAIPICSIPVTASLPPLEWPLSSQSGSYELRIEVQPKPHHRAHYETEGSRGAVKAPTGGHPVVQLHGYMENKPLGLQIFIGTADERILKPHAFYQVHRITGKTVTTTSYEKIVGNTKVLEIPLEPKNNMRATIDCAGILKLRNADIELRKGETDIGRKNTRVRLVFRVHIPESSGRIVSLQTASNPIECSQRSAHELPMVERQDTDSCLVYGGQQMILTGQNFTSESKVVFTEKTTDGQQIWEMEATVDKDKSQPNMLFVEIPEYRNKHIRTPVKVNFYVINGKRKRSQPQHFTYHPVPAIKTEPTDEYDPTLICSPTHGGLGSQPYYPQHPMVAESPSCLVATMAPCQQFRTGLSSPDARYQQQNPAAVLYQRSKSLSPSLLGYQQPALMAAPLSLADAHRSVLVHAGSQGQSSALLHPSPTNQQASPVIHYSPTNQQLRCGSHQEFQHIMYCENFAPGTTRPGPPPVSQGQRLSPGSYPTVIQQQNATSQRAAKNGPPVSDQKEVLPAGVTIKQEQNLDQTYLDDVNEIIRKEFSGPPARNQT
Sequence of UniProt Q9BZF1 (Q9BZF1 whole entry, looked up): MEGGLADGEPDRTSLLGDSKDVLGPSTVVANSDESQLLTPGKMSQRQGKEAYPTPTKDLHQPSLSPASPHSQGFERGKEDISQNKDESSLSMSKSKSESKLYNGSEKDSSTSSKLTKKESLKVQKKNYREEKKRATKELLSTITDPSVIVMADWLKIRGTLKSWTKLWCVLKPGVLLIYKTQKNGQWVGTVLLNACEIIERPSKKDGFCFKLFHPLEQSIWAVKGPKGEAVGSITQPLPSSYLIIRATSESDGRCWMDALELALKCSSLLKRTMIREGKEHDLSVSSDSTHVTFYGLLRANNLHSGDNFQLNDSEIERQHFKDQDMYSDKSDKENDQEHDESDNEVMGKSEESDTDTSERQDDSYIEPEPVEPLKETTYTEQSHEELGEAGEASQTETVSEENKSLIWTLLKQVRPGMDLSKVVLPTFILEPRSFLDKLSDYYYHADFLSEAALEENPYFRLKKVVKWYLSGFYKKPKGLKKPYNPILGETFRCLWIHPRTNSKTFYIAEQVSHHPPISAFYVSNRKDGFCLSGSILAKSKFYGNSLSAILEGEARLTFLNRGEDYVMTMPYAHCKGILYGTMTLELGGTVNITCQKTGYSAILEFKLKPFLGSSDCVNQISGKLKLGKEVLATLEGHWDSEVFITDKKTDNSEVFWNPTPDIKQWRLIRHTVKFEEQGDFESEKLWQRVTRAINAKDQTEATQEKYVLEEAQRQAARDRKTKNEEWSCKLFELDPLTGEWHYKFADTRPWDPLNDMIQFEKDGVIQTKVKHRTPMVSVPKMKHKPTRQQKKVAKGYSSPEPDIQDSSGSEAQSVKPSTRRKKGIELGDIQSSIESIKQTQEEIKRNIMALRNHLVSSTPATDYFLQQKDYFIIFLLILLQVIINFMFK
Sequence of UniProt P15559 (P15559 whole entry, looked up): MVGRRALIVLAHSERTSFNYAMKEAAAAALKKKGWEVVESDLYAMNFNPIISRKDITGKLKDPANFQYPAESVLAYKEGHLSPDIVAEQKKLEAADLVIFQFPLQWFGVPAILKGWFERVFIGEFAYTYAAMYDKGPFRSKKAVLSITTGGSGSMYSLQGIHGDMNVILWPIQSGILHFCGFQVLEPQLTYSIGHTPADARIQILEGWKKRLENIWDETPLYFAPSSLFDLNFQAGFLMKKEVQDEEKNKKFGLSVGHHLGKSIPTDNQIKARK
Sequence of UniProt P22059 (P22059 whole entry, looked up): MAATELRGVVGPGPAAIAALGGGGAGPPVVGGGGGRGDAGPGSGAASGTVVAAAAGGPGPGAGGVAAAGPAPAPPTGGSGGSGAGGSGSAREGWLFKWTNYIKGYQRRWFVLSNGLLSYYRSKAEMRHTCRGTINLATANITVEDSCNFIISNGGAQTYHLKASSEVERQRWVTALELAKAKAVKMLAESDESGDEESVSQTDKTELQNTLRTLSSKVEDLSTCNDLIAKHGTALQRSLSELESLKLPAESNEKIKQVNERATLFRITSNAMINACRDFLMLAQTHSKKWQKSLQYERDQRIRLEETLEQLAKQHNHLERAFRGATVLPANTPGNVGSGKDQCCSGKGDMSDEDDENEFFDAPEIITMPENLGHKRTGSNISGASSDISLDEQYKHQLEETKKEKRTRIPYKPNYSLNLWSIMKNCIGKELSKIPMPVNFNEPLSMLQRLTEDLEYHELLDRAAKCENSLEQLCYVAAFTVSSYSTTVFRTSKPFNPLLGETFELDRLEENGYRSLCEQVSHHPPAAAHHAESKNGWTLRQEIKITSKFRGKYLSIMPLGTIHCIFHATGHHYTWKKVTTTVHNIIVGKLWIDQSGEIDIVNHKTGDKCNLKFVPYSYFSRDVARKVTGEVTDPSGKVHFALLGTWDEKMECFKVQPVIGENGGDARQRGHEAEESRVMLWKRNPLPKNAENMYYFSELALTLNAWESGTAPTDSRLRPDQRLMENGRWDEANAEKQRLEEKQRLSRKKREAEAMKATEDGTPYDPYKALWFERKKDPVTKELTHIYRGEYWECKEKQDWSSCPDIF
Sequence of UniProt Q8NCF5 (Q8NCF5 whole entry, looked up): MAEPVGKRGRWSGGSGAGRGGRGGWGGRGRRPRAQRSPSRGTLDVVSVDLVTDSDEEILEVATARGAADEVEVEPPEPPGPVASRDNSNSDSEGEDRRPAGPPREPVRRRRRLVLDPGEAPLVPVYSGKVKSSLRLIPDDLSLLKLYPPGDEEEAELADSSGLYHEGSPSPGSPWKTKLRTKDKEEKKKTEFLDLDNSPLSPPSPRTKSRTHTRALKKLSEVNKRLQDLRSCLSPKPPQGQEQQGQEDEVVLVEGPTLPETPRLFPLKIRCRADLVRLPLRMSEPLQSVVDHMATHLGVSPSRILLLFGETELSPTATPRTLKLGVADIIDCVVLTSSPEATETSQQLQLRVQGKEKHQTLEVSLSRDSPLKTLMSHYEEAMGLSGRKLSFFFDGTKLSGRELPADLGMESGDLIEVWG
Sequence of UniProt Q9UI09 (Q9UI09 whole entry, looked up): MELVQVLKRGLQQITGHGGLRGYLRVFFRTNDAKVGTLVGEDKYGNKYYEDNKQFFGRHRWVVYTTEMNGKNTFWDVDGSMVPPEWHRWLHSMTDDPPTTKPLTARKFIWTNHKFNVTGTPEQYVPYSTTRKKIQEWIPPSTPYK

log2 fold change, inactive:
NFATC2 (UniProt Q13469) -0.011
MRPS18B (UniProt Q9Y676) 0.08
PACS1 (UniProt Q6VY07) 0.022
NUP205 (UniProt Q92621) 0.041
NA, A0A0B4J2A0 0.05
OSBP (UniProt P22059) 0.013
MKNK1 (UniProt Q9BUB5) -0.025
NMNAT1 (UniProt Q9HAN9) -0.077
MRPS25 (UniProt P82663) -0.036
NME1 isoform 2 (UniProt P15531) 0.103
MRPL47 (UniProt Q9HD33) -0.195
NDUFA12 (UniProt Q9UI09) 0.077
MOV10 (UniProt Q9HCE1) -0.02
MTHFD1, A0A384N5Y3 0.013
MRPS5 (UniProt P82675) 0.125
NFATC2IP (UniProt Q8NCF5) 0.078
NOL11 (UniProt Q9H8H0) -0.013
NDUFA6 (UniProt P56556) 0.118
OSBPL8 (UniProt Q9BZF1) 0.049
NOSIP (UniProt Q9Y314) 0.163
NR2C2 isoform 2 (UniProt P49116) -0.116
NDUFB8 (UniProt O95169) -0.075
NQO1 (UniProt P15559) -0.024
